ALR H2O2 inh – human ALR oxidase inhibition via reduced H2O2 | inhibition, % (no concentration beside the values) | hit rate 3.8% among 290,000 | AID 485317 | purified ALR, DTT oxidation, H2O2 HRP-luminol luminescence | P55789;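 active = mean replicate inhibition above about 79%, with every replicate also reaching it, limit read from the data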
NRP1-CendR mod – modulators of CendR peptide binding to human neuropilin-1; O14786; FAM-RPARPAR peptide binding to NRP-1, fluorescence polarization; inhibition, % at 25 µM; hit rate 0.85% among 360,000; AID 602438;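 active = inhibition or corrected inhibition above about 18%, plus a signal ratio from 0.5 to 1.5, limit read from the data, passing the limit was not always enough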
CR mimetic SO – caloric restriction mimetics inhibiting age-related superoxide in yeast. S. cerevisiae aged cells, superoxide DHE fluorescence; hits give low values. superoxide response (% of plate mean), % at 10 µM. hit rate 0.18% among 330,000;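 active = superoxide response under a set limit, about three screen SD below normal, cut at about 65% in these data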;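 also: yeast aged for seven days with compound at 30 °C before DHE staining; 100% = average MFI of all compound-treated wells on the plate with controls excluded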
A3A deaminase – inhibitors of human APOBEC3A DNA deaminase | hit rate 0.41% among 330,000 | recombinant A3A, FAM/TAMRA ssDNA deamination fluorescence | inhibition, % at 20 µM | AID 493011 | P31941;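 active = at least 40% inhibition at 20 µM here, with at most 30% in a related deaminase screen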;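 also: plate controls were A3A with DMSO for no effect and wells lacking A3A enzyme for full effect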
A3G deaminase – APOBEC3G (human) deaminase inhibition; Q9HC16; recombinant A3G, ssDNA deamination FAM/TAMRA fluorescence; inhibition, % at 20 µM; hit rate 0.28% among 330,000;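 active = inhibition of at least 40% at 20 µM, with no more than 30% in the related APOBEC3A deaminase screen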;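 also: plate controls were DMSO wells with A3G for no effect and wells lacking A3G enzyme for full effect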
Target sequence (Q9HC16 whole entry, looked up): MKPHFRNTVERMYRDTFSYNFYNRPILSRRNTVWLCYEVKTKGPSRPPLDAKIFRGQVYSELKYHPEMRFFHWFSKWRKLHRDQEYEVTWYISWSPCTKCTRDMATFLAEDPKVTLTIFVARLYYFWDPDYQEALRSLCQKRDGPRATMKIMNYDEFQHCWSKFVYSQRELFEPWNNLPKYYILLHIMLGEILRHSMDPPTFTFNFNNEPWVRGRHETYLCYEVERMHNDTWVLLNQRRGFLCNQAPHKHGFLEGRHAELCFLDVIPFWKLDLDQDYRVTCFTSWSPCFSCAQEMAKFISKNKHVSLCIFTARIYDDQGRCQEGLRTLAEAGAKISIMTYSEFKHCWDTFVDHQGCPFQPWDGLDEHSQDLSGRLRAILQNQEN
PfM18AAP inh – PfM18AAP enzyme inhibition. recombinant PfM18AAP, H-Glu-NHMec fluorogenic cleavage. inhibition, % at 7.35 µM. hit rate 1.2% among 290,000;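 active = inhibition above the campaign mean inhibition over all tested compounds plus 3 SD, cut at about 28% in these data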;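 also: 0% = plate median of test compound wells and 100% = 2 mM ZnCl2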
The depositor's hits bear a star; x = not tested or not shown. Hits are enriched below; roughly 5.2% of the tested compounds scored in any of these assays.

SMILES	ALR H2O2 inh	NRP1-CendR mod	CR mimetic SO	A3A deaminase	A3G deaminase	PfM18AAP inh
C=CCn1c(O)c(C(CC)=Nc2ccc3c(c2)CCC3)c(=O)[nH]c1=O	-0.3	3.6	114.8	4.2	6.5	2.6
CCN1CCN(c2ccc(N)cc2)CC1	93.6*	-15.8	98.3	-11.4	-6.0	5.1
O=C(c1ccccc1)N1CCC2(CC1)OCCO2	1.2	0.7	89.5	-2.1	-4.6	4.6
S=C(N1CCCCCC1)N1CC1	x	-1.4	x	x	x	x
CCOc1cc(-c2nc3c(C)cccn3c2NCC2CCCO2)ccc1O (stereo unspecified)	96.5*	-6.5	103.5	-1.5	-2.6	22.7
COC(=O)C1=C(c2ccc(F)cc2OCc2ccccc2)C[C@@H]2CC[C@H]1N2C(=O)NCCNC(C)=O	-6.9	30.3*	112.2	2.2	-0.4	x
O=C(Nc1ccc(Cl)cc1C(=O)c1ccccc1)c1ccc(Br)o1	-0.2	-6.8	91.9	4.6	2.4	-7.5
CC(N)Cc1c[nH]c2c1ccc1ccccc12 (stereo unspecified)	-12.0	-5.2	91.0	-1.7	-6.0	30.3*
CCOc1ccc(N2C(=O)/C(=C/c3ccco3)C(=O)NC2=S)cc1	97.7*	-39.9	101.2	72.8	46.9	1.4
CCCCn1c(O)c(/C(C)=N/NC(=O)Nc2ccccc2)c(=O)[nH]c1=O	-2.2	-5.8	90.2	-4.9	-5.9	4.4
COC(=O)C(O)(c1ccc2c(c1)CCCN2)C(F)(F)F (stereo unspecified)	96.6*	9.8	121.0	0.4	2.4	-0.1
O=c1[nH]c(=O)n(C2CCCCCC2)c(O)c1C=NCc1cccnc1	1.1	1.8	92.2	-0.7	-2.1	3.2
CCC(N)Cc1c[nH]c2ccccc12 (stereo unspecified)	x	-5.2	x	28.9	-6.7	-0.9
N#Cc1c(/N=C/C2C(=O)NC(=S)NC2=O)sc2c1CCCC2	92.9*	-53.7	99.2	0.9	3.7	20.6
NNC(=O)c1ccc(O)cc1	95.3*	20.4	116.3	-3.6	4.9	x
Cc1c(/C=C2/CC3C4CC=C5CC(O)CCC5(C)C4CCC3(C)C2=O)cnn1C (stereo unspecified)	x	x	x	x	x	-3.3
CC1=NN(c2ccccc2)C(=O)C1/C=C1\C(=O)NC(=O)N(c2cc(C)cc(C)c2)C1=O (stereo unspecified)	7.7	-9.8	99.3	0.3	-5.2	1.9
CN(C)c1ccc(P(=S)(N(C)C)N(C)C)cc1	99.1*	16.6	83.2	6.3	2.2	1.4
CCCc1c(C)nc(SCC(=O)C(C)(C)C)nc1OC(=O)N(C)C	-6.3	7.6	97.2	-4.3	-6.3	13.8
CN1CC[C@@]23CCCC[C@@H]2[C@@H]1Cc1ccc(O)cc13	x	-4.2	99.2	2.0	0.9	-9.9
CCOC(=O)c1c(/N=C/C2C(=O)NC(=S)NC2=O)sc2c1CCC2	-11.4	12.6	101.9	x	x	14.4
Cc1cccn2c(NCC3CCCO3)c(C(C)C)nc12 (stereo unspecified)	77.5*	5.5	97.1	-3.0	-4.4	5.9
Fc1cccc(C2NCc3ccccc3-n3cccc32)c1 (stereo unspecified)	-2.5	3.6	97.5	-1.6	-8.4	-3.2
O=C(NC1CC1)C1CSC(c2cccnc2)=N1 (stereo unspecified)	-14.3	-7.1	126.2	-5.7	-5.8	-5.5
CCN(CC)c1ccc(N=Cc2c(O)n(-c3ccc(Cl)cc3)c(=O)[nH]c2=O)cc1	-5.3	88.8	102.6	-2.2	-6.1	2.9
CN1CCc2cc(O)cc3c2[C@H]1Cc1ccc(O)c(O)c1-3	98.5*	1.8	114.3	-8.9	18.0	x
COC(=O)C1=Nc2ccccc2/C1=C\c1c(O)n(-c2cc(OC)ccc2OC)c(=O)[nH]c1=O	9.1	-35.2	93.2	0.5	-8.3	3.3
CCN1CCN(c2ccc(N)cc2C)CC1	99.3*	-18.4	98.5	-10.1	-4.9	-5.0
CN1C(=O)COc2c(C(=O)NC3CN4CCC3CC4)cc(Cl)cc21 (stereo unspecified)	-0.6	x	112.8	-0.4	-6.8	-1.7
